AMA1-RON2 inh – inhibitors of Plasmodium falciparum AMA1-RON2 interaction; AlphaScreen AMA1-biotinylated RON2 peptide binding; Potency, µM (doses to about 58.2 µM), for inactives: top-dose activity change, negative = inhibition, usual class: inhibitors; 360,000 compounds, 0.2% hits; AID 720542;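 further: potency means the concentration at half of the fitted maximal effect; 0% = vehicle wells and -100% = peptide control; nearly all actives have a fitted effect of over 45% in size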
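AMA1 (3D7) with his tag at 25 nM final met compounds first, then biotinylated RON2 peptide at 25 nM; detection used donor plus acceptor beads, 10 µg/mL apiece, read by AlphaScreen after 30 min at room temperature.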
Shiga inhibitor – Shiga toxin inhibition. inhibition, % at 38.7 µM. 290,000 compounds, 9.2% hits. Vero cells, Shiga toxin protein synthesis inhibition reporter; in the data active means inhibition mostly above about 28%, no sharp cut-off; inactive means mostly below about 43%; further: 0% is about no effect
CHX counter – affects cycloheximide protein synthesis inhibition readout, counter-screen; cell reporter, cycloheximide protein synthesis inhibition counterscreen; max response, %; 300,000 compounds, 12% hits; AID 2314; in the data active means max response mostly above about 13%, no sharp cut-off; inactive means mostly below about 14%; further: read at 38.3 µM for the half of the compounds with a filed dose; 0% is about no effect
Pf growth 48h – P. falciparum growth inhibition at 48 hours (one generation). Potency, µM (titrated, usually from 28.7 µM), for the others: at the top dose activity change, negative = inhibition, most hits filed as inhibitors. 310,000 compounds, 5.9% hits. AID 504832. P. falciparum luciferase growth in erythrocytes, 48 h; further: potency means the concentration at half of the fitted maximal effect; on the % scale 0 is the no-effect control and ±100 the full control effect
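First compound was added to culture medium, then infected red cells at 0.1% parasitemia and 2% hematocrit (final). After incubation at 37 C under 5% CO2, luciferase detection reagent was dispensed and light output recorded.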
HCV inh – blocks hepatitis C virus; Potency, µM (top dose mostly 41.8 µM), for the others: top-dose activity change, negative = inhibition, most hits filed as inhibitors; 340,000 compounds, 3.4% hits; Huh7.5.1 HCVcc-Cre infection, luciferase reporter, 44 h; further: potency means the concentration at half of the fitted maximal effect; on the % scale 0 is the no-effect control and ±100 the full control effect
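Infectious HCV cell culture screen: compound-treated cells (1,000/well, pre-plated 4 h) are infected with HCVcc-Cre at roughly 0.5 moi and grown 44 h. Infection is quantified by luciferase signal after 15 min substrate incubation at room temperature.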
Pf growth 96h – P. falciparum growth inhibition at 96 hours; AID 504834; P. falciparum luciferase reporter growth, 96 h; 320,000 compounds, 6.9% hits; Potency, µM (highest dose often 28.7 µM), for the others: at the top dose activity change, negative = inhibition, usual class: inhibitors; further: potency means the concentration at half of the fitted maximal effect; on the % scale 0 is the no-effect control and ±100 the full control effect
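Two-generation exposure (96 h) targets delayed-death phenotype. Reporter parasites carrying integrated firefly luciferase, in red cells at 2% hematocrit and 0.05% parasitemia final, kept at 37 C, 5% CO2; luminescence loss indicates inhibition.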
Starred values were filed as active, the others as inactive; [ ] = another dose, or the depositor's remark. An excerpt weighted towards active compounds, which were near 21% of everything screened. Unless noted, the call rests on the fitted dose curve; in most records, active means well fitted curve in the direction sought with a large enough effect; inconclusive means small, poorly fitted or top-dose-only effect, or another doubt; inactive means no such curve, though single readings can be large; an effect the other way counts as inactive or inconclusive.

How did O=C(COc1ccc(Br)cc1Cl)NC(=S)Nc1ccccn1 do in these assays?
AMA1-RON2 inh: -1%; Shiga inhibitor: 115*; CHX counter: 76*; Pf growth 48h: 292%; HCV inh: 5%; Pf growth 96h: -4%

Results for CNC(=S)N1C2CCCC1CC(NC(=O)c1ccc(F)cc1)C2 (centres undefined) ?
AMA1-RON2 inh: -6%; Shiga inhibitor: -9; CHX counter: -2; Pf growth 48h: -29%; HCV inh: 9%; Pf growth 96h: inconclusive

How did COc1ccc(Nc2ncc(C(=O)N3CCN(c4ccc(F)cc4)CC3)c3ccccc23)cc1 do in these assays?
AMA1-RON2 inh: -5%; Shiga inhibitor: -18; CHX counter: 2; Pf growth 48h: inconclusive; HCV inh: 11µM*; Pf growth 96h: 1.9µM*

Results for CCN(CC)S(=O)(=O)c1ccc(N2CCOCC2)c(NC(=O)COc2ccc(Cl)cc2)c1 ?
AMA1-RON2 inh: -1%; Shiga inhibitor: -1; CHX counter: -7; Pf growth 48h: inconclusive; HCV inh: 10µM*; Pf growth 96h: inconclusive

Results for CNC(=O)Oc1cccc(-c2cn3cc(Cl)ccc3n2)c1 ?
AMA1-RON2 inh: -5%; Shiga inhibitor: -13; CHX counter: 11; Pf growth 48h: 53%; HCV inh: inconclusive; Pf growth 96h: 67%

Results for CCOc1ccc(/C=N/NC(=O)CC(=O)NCc2ccccc2)cc1 ?
AMA1-RON2 inh: 1%; Shiga inhibitor: -14; CHX counter: -2; Pf growth 48h: 7%; HCV inh: -4%; Pf growth 96h: -15%

Results for CC(N=Cc1cc([N+](=O)[O-])ccc1O)c1ccccc1 (centres undefined) ?
AMA1-RON2 inh: -4%; Shiga inhibitor: 32; CHX counter: 3; Pf growth 48h: inconclusive; HCV inh: 4%; Pf growth 96h: 20%

How did Cc1cccc(N=CC=C2OC(C)(C)C(C)(C)O2)c1 do in these assays?
AMA1-RON2 inh: 4%; Shiga inhibitor: 108*; CHX counter: 36*; Pf growth 48h: inconclusive; HCV inh: -8%; Pf growth 96h: 15%

Results for NNC(=O)c1cccc(COc2ccccc2Br)c1 ?
AMA1-RON2 inh: 59%; Shiga inhibitor: 100*; CHX counter: 81*; Pf growth 48h: 383%; HCV inh: 20%; Pf growth 96h: inactive

Results for COC(=O)c1ccc(NC(=O)c2ccc3c(c2)OCO3)cc1 ?
AMA1-RON2 inh: 8%; Shiga inhibitor: 43*; CHX counter: 24*; Pf growth 48h: 97%; HCV inh: inconclusive; Pf growth 96h: 15µM*

What do the screens show for `COc1ccc(-c2csc(N(CCc3ccccc3)C(=O)COc3ccccc3)n2)cc1`?
AMA1-RON2 inh: -9%; Shiga inhibitor: -8; CHX counter: 2; Pf growth 48h: inconclusive; HCV inh: 0%; Pf growth 96h: -144%

Results for CCCCc1cc(=O)oc2cc(C)cc(OCC(=O)NCc3ccncc3)c12 ?
AMA1-RON2 inh: 2%; Shiga inhibitor: -17; CHX counter: -4; Pf growth 48h: inconclusive; HCV inh: -14%; Pf growth 96h: 2.3µM*

What do the screens show for `O=C(N/N=C/C(Br)=C/c1ccccc1)c1ccccc1F`?
AMA1-RON2 inh: 10%; Shiga inhibitor: 86*; CHX counter: 34*; Pf growth 48h: inconclusive; HCV inh: -19%; Pf growth 96h: inconclusive

How did c1ccc(-n2cc(CN3CCC(N4CCOCC4)CC3)c(-c3ccc4c(c3)OCO4)n2)cc1 do in these assays?
AMA1-RON2 inh: 6%; Shiga inhibitor: -2; CHX counter: -1; Pf growth 48h: inconclusive; HCV inh: -12%; Pf growth 96h: inconclusive

How did COc1ccc(N2CC(C)Cn3c2nc2c3c(=O)n(Cc3ccccc3)c(=O)n2C)c(OC)c1 (centres undefined) do in these assays?
AMA1-RON2 inh: 8%; Shiga inhibitor: 3; CHX counter: -3; Pf growth 48h: inconclusive; HCV inh: inconclusive; Pf growth 96h: 8.3µM*

How did Cc1ccc(-n2nnnc2SC(C)C(=O)Nc2ccccc2-c2ccccc2)cc1 (centres undefined) do in these assays?
AMA1-RON2 inh: 47%; Shiga inhibitor: -4; CHX counter: -1; Pf growth 48h: inconclusive; HCV inh: 8%; Pf growth 96h: 9.3µM*

What do the screens show for `CCOC(=O)C(NC(=O)CC)(Nc1ccccc1OC)C(F)(F)F` (centres undefined)?
AMA1-RON2 inh: -5%; Shiga inhibitor: -3; CHX counter: 17*; Pf growth 48h: 1%; HCV inh: 19%; Pf growth 96h: 49%

How did CC(=O)Nc1ccc(S(=O)(=O)Nc2nnc(C(C)(C)C)s2)cc1 do in these assays?
AMA1-RON2 inh: 0%; Shiga inhibitor: -3; CHX counter: -1; HCV inh: -7%

How did CCOC(=O)c1ccccc1NC(=O)Cc1c(C(=O)O)n(C)c2ccccc12 do in these assays?
AMA1-RON2 inh: -11%; Shiga inhibitor: -3; CHX counter: 0; Pf growth 48h: -3%; HCV inh: 6%; Pf growth 96h: 25%

Results for O=C(NC1CCCCC1)C(c1ccc(C(F)(F)F)cc1)n1c(=O)c(-c2ccccc2)nc2ccccc21 (centres undefined) ?
AMA1-RON2 inh: -3%

Results for CC(=O)c1c(C)[nH]c(C(=O)Nc2ccc(Cl)c(S(=O)(=O)N3CCOCC3)c2)c1C ?
AMA1-RON2 inh: 14%; Shiga inhibitor: -6; CHX counter: 0; Pf growth 48h: 4.1µM*; HCV inh: inconclusive; Pf growth 96h: 4.1µM*

Results for O=C(NC(=S)N1CCN(c2ccccc2)CC1)c1ccccc1 ?
Shiga inhibitor: 2; CHX counter: 8; Pf growth 48h: 10µM*; Pf growth 96h: 4.7µM*

How did O=C(CN(c1ccccc1)S(=O)(=O)c1ccccc1)Nc1ccc(F)cc1 do in these assays?
AMA1-RON2 inh: 12%; Shiga inhibitor: -6; CHX counter: -1; Pf growth 48h: -27%; HCV inh: -1%; Pf growth 96h: -6%

How did CCOC(=O)C1CCCN(C(=O)c2cncc(Br)c2)CC1 (centres undefined) do in these assays?
AMA1-RON2 inh: -1%

How did CC(C)(C)NC(=O)C(c1cc2ccccc2o1)n1c(-c2ccc(-c3ccccc3)cc2)nc2ccccc21 (centres undefined) do in these assays?
AMA1-RON2 inh: -23%

How did Cc1c(Br)c(C(=O)NNC(=O)c2ccc(C(C)(C)C)cc2)nn1C do in these assays?
AMA1-RON2 inh: 79%; Shiga inhibitor: 33; CHX counter: 27*; Pf growth 48h: 24%; HCV inh: -11%; Pf growth 96h: 32%

What do the screens show for `Cc1ccc(C2=NOC(C)(c3sc(-c4ccc(Cl)cc4)nc3C)C2)cc1` (centres undefined)?
AMA1-RON2 inh: -7%; HCV inh: -7%[8.37 µM]

Results for COC(=O)Cc1[nH]n(-c2nc3ccccc3s2)c(=O)c1C(C)=Nc1ccc(C)cc1 ?
AMA1-RON2 inh: 90%; Shiga inhibitor: 93*; CHX counter: 35*; Pf growth 48h: -32%; HCV inh: -15%; Pf growth 96h: 7%

Results for CN1COc2ccc3ccccc3c2C1 ?
AMA1-RON2 inh: 66%; Shiga inhibitor: 4; CHX counter: 18*; Pf growth 48h: -37%; HCV inh: 10%; Pf growth 96h: -1%

What do the screens show for `COc1ccc(-c2ccc(=O)n(CC(=O)NCc3ccco3)n2)cc1`?
AMA1-RON2 inh: -1%; Shiga inhibitor: 9; CHX counter: 3; Pf growth 48h: 17%; HCV inh: -17%; Pf growth 96h: 225%

Source: PubChem BioAssay
